What follows are compounds tested on Plasmodium falciparum (assay: GSK_TCMDC: Inhibition of Plasmodium falciparum 3D7 in whole red blood cells, using parasite LDH activity as an index of growth. Test compounds present at 2uM).
Type: functional

| Structure (SMILES) | Inhibition |
| --- | --- |
| CNc1ccc(CNCc2ccc(-c3ccc(-c4nc5cccc(C)c5[nH]4)s3)cc2)cc1.O=C(O)C(F)(F)F | 100% |
| O=C(Nc1ccc(OC2CCN(Cc3ccsc3)CC2)c(Cl)c1)c1cccs1.O=C(O)C(F)(F)F | 94% |
| O=C(NCCN1CCCC1)c1cccc(-c2ccc(-c3nc4cc(F)ccc4[nH]3)s2)c1 | 100% |
| O=C(O)C(F)(F)F.O=S(=O)(NCCN1CCCC1)c1ccc(-c2cccc(CNC3Cc4ccccc4C3)c2)cc1 | 99% |
| CCc1ccc(C(=O)Nc2cccc(CN3CCCN(Cc4ccc(O)cc4)CC3)c2)cc1.O=C(O)C(F)(F)F | 100% |
| CN(Cc1ccc(C#N)cc1)C1CCN(c2cc(NC(=O)c3ccc(F)cc3)ccn2)CC1.O=C(O)C(F)(F)F | 86% |
| Cc1cc(NC2CCN(CC3CCCCC3)CC2)nc(Nc2ccccc2Cl)n1 | 100% |
| CS(=O)(=O)c1ccc2[nH]c(-c3cc(-c4ccc(OCCN5CCOCC5)cc4)cnc3N)nc2c1.O=C(O)C(F)(F)F | 100% |
| Cc1cc2nc(-c3ccc(C(=O)NCc4ccc(C(C)(C)C)cc4)cc3)[nH]c2cc1C | 100% |
| FC(F)(F)c1ccc2[nH]c(-c3ccc(-c4ccc(CNCC5CCCO5)cc4)s3)nc2c1.O=C(O)C(F)(F)F (stereo unspecified) | 100% |
| O=C(Nc1cccc(-c2nn3ccccc3c2-c2ccnc(Nc3cccc(C(F)(F)F)c3)n2)c1)c1c(F)cccc1F | 97% |
| Cc1cccc(C)c1CNc1nc(N2CCOCC2)cc2c(C)c(C)[nH]c12.Cl | 92% |
| COc1ccc(Cl)cc1N1CCN(CCCNC(=O)c2ccc(-c3nc4cc5ccccc5cc4[nH]3)c(F)c2)CC1 | 99% |
| Cc1cc(NCCC(=O)NCCOc2ccccc2)nc(NCCc2ccccc2)n1.O=C(O)C(F)(F)F | 99% |
| Br.Clc1ccc(-c2nc(-c3ccncc3)c[nH]2)cc1Cl | 96% |
| Cc1cc(C(F)(F)F)nn1-c1ccc(NC(=O)c2ccco2)cc1 | 94% |
| Cc1nn(CC(O)Cn2c3ccc(Br)cc3c3cc(Br)ccc32)c(C)c1Br (stereo unspecified) | 98% |
| CNC(=O)c1ccc2nc(-c3ccc(-c4ccccc4)cc3)n(CC3CCN(CC4CCCC4)CC3)c2c1.O=C(O)C(F)(F)F | 84% |
| Cc1ccc2[nH]c(C)c(Br)c(=O)c2c1 | 95% |
| O=C(/C=C/c1ccc(Cl)c(Cl)c1)NCCCCN1CCCN(C(=O)Nc2ccc(C(F)(F)F)cc2)CC1 | 94% |
| COc1ccc2[nH]c(C(=O)Nc3cccc(-c4ccc(CN(C)C)cc4)c3)cc2c1 | 100% |
| CN1CCC(N2CCN(c3ccc4c(=O)nc(CCc5cccc(F)c5F)n(CC(=O)N(C)Cc5ccc(-c6ccc(C(F)(F)F)cc6)cc5)c4n3)CC2)CC1.O=C(O)C(O)C(O)C(=O)O | 100% |
| COc1cccc(Nc2nc(C)cc(NCc3ccc(-c4c(C)noc4C)cc3)n2)c1 | 98% |
| COc1ccc(CNC(=O)NC2CCN(c3ccnc(Nc4cc(OC)c(OC)c(OC)c4)n3)C2)cc1 (stereo unspecified) | 91% |
| CS(=O)(=O)Nc1cccc(-c2cnc3[nH]cc(-c4ccc(CN)cc4)c3c2)c1 | 98% |
| CC(=O)c1ccc(Nc2c(C(N)=O)cnc3cc(-c4c(C)noc4C)ccc23)cc1 | 99% |

The compounds below were run on Plasmodium falciparum (assay: GSK_TCMDC: Inhibition of Plasmodium falciparum Dd2 in whole red blood cells, using parasite LDH activity as an index of growth. Test compounds present at 2uM).
Type: functional

| Structure (SMILES) | Inhibition |
| --- | --- |
| Cc1[nH]n(-c2cccc(C(F)(F)F)c2)c(=O)c1-c1ccc(Cl)cc1 | 25% |
| Nc1nccc2ccc(-c3ccc4ncccc4c3)cc12.O=C(O)C(F)(F)F | 100% |
| Cc1cc(N[C@@H](Cc2ccccc2)C(=O)NCc2cccc(F)c2)nc(NCCc2cccs2)n1.O=C(O)C(F)(F)F | 22% |
| Cc1cc(NCC(C)C)c2[nH]nc(-c3ccccc3)c2n1 | 30% |
| COc1ccccc1-n1c(SCC(=O)c2ccc3c(c2)CC(=O)N3C)nnc1-c1cccs1 | 55% |
| CCCCCCc1cnc2nc(N)nc(N)c2c1C | 20% |
| CCC(C)Oc1ccc2nc(N)nc(N)c2c1Cl (stereo unspecified) | 0% |
| O=C(Nc1ccc(Cl)cc1)c1cc(Cl)cc2nc(C(F)(F)F)[nH]c12 | 100% |
| CC(C)(C)OC(=O)C1CCCN(Cc2ccc(-c3cccc(-c4nc5ccccc5[nH]4)c3)cc2)C1.O=C(O)C(F)(F)F (stereo unspecified) | 27% |
| O=C(/C=C/c1ccc(Cl)cc1Cl)N1CCC(CCN2CCC(c3c[nH]c4ccccc34)CC2)CC1 | 37% |
| CCCCCCCN1CC[C@@H](CCCc2ccnc3ccc(OCCC4CCNCC4)cc23)[C@@H](CC)C1.Cl | 100% |
| C=CCOC(=O)N1CCC(CNCc2cccc(-c3cccc(-c4nc5cccc(C)c5[nH]4)c3)c2)C1.O=C(O)C(F)(F)F (stereo unspecified) | 69% |
| COc1ccc2nccc([C@@H](O)CN3CCC(NCc4cc5ccccn5n4)CC3)c2c1.O=C(O)C(=O)O | 18% |
| O=S(=O)(Nc1cccc(CCN2CCC(N3CCCCC3)CC2)c1)c1ccc(Cl)cc1 | 23% |
| CNc1ccc(CNCc2ccc(-c3ccc(-c4nc5cccc(C)c5[nH]4)s3)cc2)cc1.O=C(O)C(F)(F)F | 94% |
| O=C(Nc1ccc(OC2CCN(Cc3ccsc3)CC2)c(Cl)c1)c1cccs1.O=C(O)C(F)(F)F | 93% |
| O=C(NCCN1CCCC1)c1cccc(-c2ccc(-c3nc4cc(F)ccc4[nH]3)s2)c1 | 4% |
| O=C(O)C(F)(F)F.O=S(=O)(NCCN1CCCC1)c1ccc(-c2cccc(CNC3Cc4ccccc4C3)c2)cc1 | 57% |
| CCc1ccc(C(=O)Nc2cccc(CN3CCCN(Cc4ccc(O)cc4)CC3)c2)cc1.O=C(O)C(F)(F)F | 74% |
| CN(Cc1ccc(C#N)cc1)C1CCN(c2cc(NC(=O)c3ccc(F)cc3)ccn2)CC1.O=C(O)C(F)(F)F | 10% |

| Structure (SMILES) | Inhibition |
| --- | --- |
| Cc1cc(NC2CCN(CC3CCCCC3)CC2)nc(Nc2ccccc2Cl)n1 | 31% |
| CS(=O)(=O)c1ccc2[nH]c(-c3cc(-c4ccc(OCCN5CCOCC5)cc4)cnc3N)nc2c1.O=C(O)C(F)(F)F | 99% |
| Cc1cc2nc(-c3ccc(C(=O)NCc4ccc(C(C)(C)C)cc4)cc3)[nH]c2cc1C | 59% |
| FC(F)(F)c1ccc2[nH]c(-c3ccc(-c4ccc(CNCC5CCCO5)cc4)s3)nc2c1.O=C(O)C(F)(F)F (stereo unspecified) | 98% |
| O=C(Nc1cccc(-c2nn3ccccc3c2-c2ccnc(Nc3cccc(C(F)(F)F)c3)n2)c1)c1c(F)cccc1F | 91% |
| Cc1cccc(C)c1CNc1nc(N2CCOCC2)cc2c(C)c(C)[nH]c12.Cl | 64% |
| COc1ccc(Cl)cc1N1CCN(CCCNC(=O)c2ccc(-c3nc4cc5ccccc5cc4[nH]3)c(F)c2)CC1 | 62% |
| Cc1cc(NCCC(=O)NCCOc2ccccc2)nc(NCCc2ccccc2)n1.O=C(O)C(F)(F)F | 9% |
| Br.Clc1ccc(-c2nc(-c3ccncc3)c[nH]2)cc1Cl | 63% |
| Cc1cc(C(F)(F)F)nn1-c1ccc(NC(=O)c2ccco2)cc1 | 93% |
| Cc1nn(CC(O)Cn2c3ccc(Br)cc3c3cc(Br)ccc32)c(C)c1Br (stereo unspecified) | 81% |
| CNC(=O)c1ccc2nc(-c3ccc(-c4ccccc4)cc3)n(CC3CCN(CC4CCCC4)CC3)c2c1.O=C(O)C(F)(F)F | 36% |
| Cc1ccc2[nH]c(C)c(Br)c(=O)c2c1 | 84% |
| O=C(/C=C/c1ccc(Cl)c(Cl)c1)NCCCCN1CCCN(C(=O)Nc2ccc(C(F)(F)F)cc2)CC1 | 0% |
| COc1ccc2[nH]c(C(=O)Nc3cccc(-c4ccc(CN(C)C)cc4)c3)cc2c1 | 34% |
| CN1CCC(N2CCN(c3ccc4c(=O)nc(CCc5cccc(F)c5F)n(CC(=O)N(C)Cc5ccc(-c6ccc(C(F)(F)F)cc6)cc5)c4n3)CC2)CC1.O=C(O)C(O)C(O)C(=O)O | 99% |
| COc1cccc(Nc2nc(C)cc(NCc3ccc(-c4c(C)noc4C)cc3)n2)c1 | 42% |
| COc1ccc(CNC(=O)NC2CCN(c3ccnc(Nc4cc(OC)c(OC)c(OC)c4)n3)C2)cc1 (stereo unspecified) | 90% |
| CS(=O)(=O)Nc1cccc(-c2cnc3[nH]cc(-c4ccc(CN)cc4)c3c2)c1 | 95% |
| CC(=O)c1ccc(Nc2c(C(N)=O)cnc3cc(-c4c(C)noc4C)ccc23)cc1 | 44% |

From ChEMBL document CHEMBL1157539, “Thousands of chemical starting points for antimalarial lead identification” (Nature, 2010)
